Reference: PubChem BioAssay (NCATS)
Records with an inconclusive call do not appear. Entries that show only a call come without a potency. The source made the active and inactive calls. Calls come from the whole dose curve; as a rule, active = well fitted curve in the direction sought with a large enough effect; inconclusive = small, poorly fitted or top-dose-only effect, or another doubt; inactive = no such curve, though single readings can be large; an effect the other way counts as inactive or inconclusive.

Experiments:
[1] = biological target: Aldehyde dehydrogenase, mitochondrial (Homo sapiens) (UniProt P05091); assay: qHTS for Inhibitors of the Aldehyde Dehydrogenase Family (ALDH2) Primary screen (AID 2061308); note: nearly all actives have a fitted effect of over 55% in size
[2] = biological target: Retinaldehyde dehydrogenase 3 (Homo sapiens) (UniProt P47895); assay: qHTS for Inhibitors of the Aldehyde Dehydrogenase Family (ALDH1A3) Primary screen (AID 2061315)

SMILES | Potency [1] | Potency [2]
O=C1c2ccccc2NC(c2ccccc2O)N1Cc1ccccc1 (stereo not given) | inactive | inactive
CC(=O)Nc1ccc(CNc2ncnc3ccc(-c4c(C)noc4C)cc23)cc1 | inactive | inactive
CCCCCC1CCC(C(=O)Nc2ccc(S(=O)(=O)Nc3nccs3)cc2)CC1 (stereo not given) | inactive | inactive
CC(C)(C)OC(=O)Nc1ncnc2c1C(c1ccccc1)c1c(ccc3ccccc13)O2 (stereo not given) | inactive | inactive
Cc1ccc(S(=O)(=O)Nc2ccc(Br)cc2C(=O)Nc2nc(-c3ccccc3)cs2)cc1 | inactive | inactive
Cc1ccc(-c2ccc(C(C)Nc3nc(-c4ccccc4C(C)C)ncc3C)cc2)cn1 (stereo not given) | inactive | inactive
COc1ccc(NC(=O)c2cnn3c(-c4ccccc4)cc(C)nc23)cc1 | inactive | inactive
COc1ccc(C2=Nn3c(nnc3-c3ccccc3C(F)(F)F)SC2)cc1OC | inactive | inactive
Cc1ccc(OCCn2c(CCNC(=O)C3CCCC3)nc3ccccc32)cc1 | inactive | inactive
COc1ccc(OC)c(C(=O)Nc2nc(-c3ccccc3)cs2)c1 | inactive | inactive
COc1ccc(NC(=O)c2cnn3c(C)cc(C)nc23)cc1OC | inactive | inactive
COc1ccc(Nc2nc(C#N)nc(NC3CCCC3)n2)cc1 | inactive | inactive
CCCn1c(C)nc2c(N(CCN(C)C)Cc3ccccc3)nc(C)nc21 | inactive | inactive
CC(C)c1ccccc1-c1nc(NCc2ccc(-c3cccnc3)cc2)c2[nH]cnc2n1 | inactive | inactive
CC1CC(=O)NN=C1c1ccc(NCC(C)(C)NCC(O)COc2cc(Cl)ccc2C#N)cc1 (stereo not given) | inactive | inactive
